# Assay results as given in PubChem BioAssay AID2501 (Southern Research Specialized Biocontainment Screening …, 2010).
# Where “and” joins values, the source holds several entries; their conditions need not be identical. Equal values may be shown once. The whole screen tested about 2,200 compounds, of which about 1,200 (55%) were called active. Cut-off not given; nearly all actives show IC50 up to about 92 µM. The set was probably picked from earlier hits. This is one part of the list.
# Assay: counter assay for TAg ATPase ADP read-out – biochemical, ADP-Hunter, fluorescence, counter-screen (AID 2501);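 further: purified T antigen ATPase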
# Settings: series mostly up to 100 µM
row,SMILES,IC50
1,COc1cc2c(cc1NC(=S)Nc1ccccc1C)oc1ccccc12,23.6 µM (active)
2,COc1cc(OC)cc(C(=O)NCC(=O)N2CCN(c3ccc(O)cc3)CC2)c1,8.71 µM (active)
3,Cc1ccccc1NS(=O)(=O)c1cc(C(=O)NCCC2=CCCCC2)ccc1C,inactive
4,O=S(=O)(NC1=NCCCCC1)c1ccc2sc(NS(=O)(=O)c3ccc4ccccc4c3)nc2c1,inactive
5,CCN(CC)c1ccc(NC(=O)c2ccccc2F)cc1,4.71 µM (active)
6,CC(C)Cn1c(N)c(C(=O)COC(=O)c2cc(-c3ccco3)nc3ccccc23)c(=O)n(C)c1=O,inactive
7,Cc1cc(C)c(S(=O)(=O)c2ccccc2Cl)c(Cl)n1,inactive
8,Cc1nn(CC(=O)Nc2ccc(N(C)C)cc2)c(C)c1[N+](=O)[O-],5.17 µM (active)
9,Cc1c(C)n(Cc2ccccc2)c2ncnc(NN)c12,inactive
10,COc1ccc(S(=O)(=O)N2CCN(CC(=O)Nc3cccc(OC)c3)CC2)cc1,inactive
11,C#CCOCCOCCOCCNc1nc(N2CCN(C(=O)CCCCCCCCCCNC(=O)[C@H](CCCCN)n3cc(C[C@@H](C)CC)nn3)CC2)nc(N2CCN(C(=O)CCCCCCCCCCNC(=O)[C@H](CCCCN)n3cc(C[C@@H](C)CC)nn3)CC2)n1,inactive
12,O=C(/C=C/c1ccco1)NCC1OCCc2ccccc21 (stereo not given),inactive
13,CCOC(=O)C1CCN(C(=O)COC(=O)CSc2ccc([N+](=O)[O-])cc2)CC1,inactive
14,N#CC1=C2SCN(Cc3ccccc3)CN2C(=O)CC1c1cccs1 (stereo not given),inactive
15,Cc1ccc2c(c1)C(c1ccccc1)N(C(=O)c1ccc(S(=O)(=O)N3CCOCC3)cc1)CC(=O)N2 (stereo not given),inactive
16,Cc1cc(=O)[nH]c2ccc(S(=O)(=O)Nc3ccc(O)cc3)cc12,7.34 µM (active)
17,Oc1ccc(-c2[nH]ncc2-c2cccc3cccnc23)c(O)c1,18.1 µM (active)
18,Cc1c(CC(=O)N2CCN(C(=O)C3COc4ccccc4O3)CC2)c(=O)oc2c(O)c(O)ccc12 (stereo not given),5.3 µM (active)
19,COCCNC(=O)Nc1ccc2nc(-c3ccco3)c(-c3ccco3)nc2c1,inactive
20,OC[C@H]1O[C@@H](Oc2cc(O)cc(/C=C/c3ccc(O)cc3)c2)[C@H](O)[C@@H](O)[C@@H]1O,7.7 µM (active)

row,SMILES,IC50
1,CC(=O)Oc1c(/C=C(\C#N)C(N)=O)[nH]c2ccccc12,27.2 µM (active)
2,COC1=C/C(=C/c2c(N)n3nc(-c4ccc(C)cc4)sc3nc2=O)C=CC1=O,10.8 µM (active)
3,CNS(=O)(=O)c1cc(NC(=O)CCCNC(=O)c2ccc(Cl)cc2)ccc1C,inactive
4,COC/C=C/C1=CC2=CC(=O)C(C)(O)C(=O)C2=CO1 (stereo not given),inactive
5,Oc1ccc(-c2nc(=S)[nH][nH]2)cc1,2.49 µM (active)
6,COc1cc(/C=N/NC(=O)CNc2n[nH]c(=O)[nH]c2=O)ccc1O,2.93 µM (active)
7,O=S(=O)(Nc1ccc(O)cc1)c1cccc2cccnc12,4.75 µM (active)
8,c1ccc(-c2csc(NNC3=NCCCCC3)n2)cc1,13.6 µM (active)
9,C=C1CC(C(=O)N/N=C/c2ccc(O)cc2)C1,5.39 µM (active)
10,CCc1ccccc1N1CSC2=C(C#N)C(c3ccccc3F)CC(=O)N2C1 (stereo not given),inactive
11,Cc1cc(N)ccc1N=Nc1c(C)n(C)n(-c2ccccc2)c1=O,8.16 µM (active)
12,CCN(CC)c1ccc(NC(=O)CCNC(=O)c2ccco2)cc1,5.22 µM (active)
13,CC(Cc1ccc(O)c(O)c1)C(C)Cc1ccc(O)c(O)c1 (stereo not given),22.3 µM (active)
14,N#Cc1c(-c2ccco2)c2c([nH]c1=S)CCCC2,95.5 µM (active)
15,CCOc1cc(/C=N/NC(=O)CSc2cccc3cccnc23)ccc1O,3.48 µM (active)
16,C=CCOC(=O)C1=C(C)N=c2s/c(=C3\C(=O)N(CC(=O)O)c4ccccc43)c(=O)n2C1c1ccc(OC)cc1 (stereo not given),inactive
17,COc1cc(/C=N/NC(=O)C(=O)NCc2ccco2)ccc1O,5.14 µM (active)
18,COc1cc(CNc2ccc3c(c2)OCCO3)ccc1OCC(N)=O,3.27 µM (active)
19,Brc1ccc(-c2nn3c(-c4ccco4)nnc3s2)o1,inactive
20,N#C/C(=C\c1coc2ccc(O)cc2c1=O)C(=O)Nc1nc2ccccc2s1,80.4 µM (active)

row,SMILES,IC50
1,CNC(=O)CS(=O)CC(=O)Nc1cc(OCCOC)c(Cl)cc1Cl (stereo not given),inactive
2,CCCNC(=O)NS(=O)(=O)c1ccc(Cl)cc1,inactive
3,CN1/C(=C\C=N\NC(=O)c2ccc(O)cc2)C(C)(C)c2ccccc21,8.51 µM (active)
4,Oc1ccc(NC(=S)Nc2ccccc2)cc1,4.74 µM (active) and 4.32 µM (active)
5,O=C(C[n+]1ccccc1)N/N=C/c1ccc(O)cc1,3.04 µM (active)
6,CCN(CCNC(=O)C1CCCN(Cc2nc(-c3ccc(OC)cc3)oc2C)C1)c1ccccc1 (stereo not given),inactive
7,CC(=O)Oc1cc2cccc(OC(C)=O)c(=O)c2c(OC(C)=O)c1OC(C)=O,91.6 µM (active)
8,O=[N+]([O-])c1cccc(S(=O)(=O)N/N=C/c2ccc(O)cc2)c1,5.86 µM (active)
9,Oc1ccc(/C=N/Nc2nccnc2Cl)cc1,3.29 µM (active)
10,CSS(=O)(=O)c1cccc2cccnc12,inactive
11,CCS(=O)(=O)c1nc(S(=O)(=O)c2ccc(Cl)cc2)c(NCc2ccccn2)s1,inactive
12,NN/C(=C\[N+](=O)[O-])Nc1ccc(Cl)cc1,inactive
13,CC(=O)c1cccc(NC(=O)N2CCCC2C(=O)NCc2ccccc2)c1 (stereo not given),inactive
14,O=C(O)C1Nc2ccc(OC(F)(F)F)cc2C2C=CCC12 (stereo not given),inactive
15,Cc1sc(NC(=O)C2C3CCC(O3)C2C(=O)O)c(C(=O)OC(C)C)c1-c1ccc(Cl)cc1 (stereo not given),inactive
16,Nc1c(C(=O)NC2CC2)sc2nc3c(c(-c4ccco4)c12)CC/C3=C/c1ccco1,inactive
17,COc1ccc(N2C(=O)/C(=C\c3ccco3)N=C2SCC(=O)NC(C)C)cc1Cl,inactive
18,CC(C)C1Cc2c(sc3c2c(=O)n(-c2ccccc2)c2n[nH]c(=S)n32)CO1 (stereo not given),21.9 µM (active)
19,COc1ccc(OC)c(CCNC(=O)Cn2sc3nc(C)cc(C)c3c2=O)c1,inactive
20,CN(C)c1ccc(NS(=O)(=O)c2ccc(Cl)cc2)cc1,5.63 µM (active)
